{
  "source": "PubChem BioAssay (NCI)",
  "note": "The panel holds about 83,000 compounds, 20% with a hit somewhere; the sample as a whole holds those more often.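 A percent growth of 40 corresponds to 60% growth inhibition; 0 means no net growth; -100 means all cells died. Active threshold: below 10.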 Activity calls are given as the source filed them.",
  "data": [
    {"tested_on": "HL-60(TB) leukemia", "assay": "NCI-60 one-dose screen, 48 h (100 = growth as untreated, 0 = no growth, -100 = all killed)", "conditions": "10 µM unless noted", "values": [
      {"molecule": "CN(C)C1=NCCN1", "growth": "97.9% (inactive)"},
      {"molecule": "Oc1cccnc1CN1CCCC1", "growth": "100% (inactive)"},
      {"molecule": "CCOC(=O)C(COS(C)(=O)=O)(COS(C)(=O)=O)C(=O)OCC", "growth": "104% (inactive)"}
    ]}
  ]
}
